The values that follow come from ChEMBL document CHEMBL4513216, “Probing the Open Global Health Chemical Diversity Library for Multistage-Active Starting Points for Next-Generation Antimalarials” (ACS Infect Dis, 2020).

In all, about 69,000 compounds went through this assay and about 8,600 (12%) showed an effect of 50% or more. For the sample, strong results were picked, then their nearest neighbours and some compounds at random.

This test deals with Plasmodium berghei. Briefly: Screen against P. berghei liver stage (PbLuc), transformed with Luciferase, at 10uM. Particulars: tested at 10 uM. In kind it is functional, HepG2.
For `NC(=O)CN(Cc1ccc(Br)cc1)C(=O)c1cnccn1`, the INHIBITION is reported as 4.22%.

On to `CC(C)N1[C@H](Cn2cncn2)C[C@@H]2CN(Cc3cccs3)CC[C@@H]21`, for which the INHIBITION was 57.5%.

For the compound `CCOCC1CN(C(=O)N2CCCC2)Cc2cnn(C)c21` (stereo unspecified), the INHIBITION is 21.4%.

Regarding `Cc1cc(C(=O)N2CCn3cc(CN4CCN(C)CC4)nc3C2)no1`, the INHIBITION was 32.2%.

In the case of `Cc1noc(C)c1CN1CCC2(CC1)CC(Oc1cccnc1)CO2` (stereo unspecified), the INHIBITION turned out to be 21.6%.

For the compound `c1ccc(N2CCC3(COCCN(Cc4cccs4)C3)C2)nc1` (stereo unspecified), the INHIBITION is reported as -7.28%.

For the compound `Cc1nc2[nH]cnc(Nc3cc(C)n(C)n3)c-2n1`, the INHIBITION is listed as -6.42%.

With `Cc1nc2cc(OCc3nc(C(=O)NC(CO)CO)co3)ccc2s1`, the INHIBITION was 29.4%.

In the case of `O=S(=O)(C1CC1)N1CCO[C@H]2[C@H](OCCN3CCCC3)CC[C@@H]21`, the INHIBITION is on record as -9.67%.

On to `CC(C)Cn1c(=O)[nH]c2cn(-c3ccc(F)cc3)c(=O)n21`, for which the INHIBITION came out at 11.4%.

For the compound `CC(=O)N1CCC(c2nnc3ccc(C(=O)NC(C)C)cn23)C1` (stereo unspecified), the INHIBITION was found to be 42.6%.

Turning to `c1cncc(OC[C@@H]2CCC[C@@]23CN(Cc2nccs2)CCO3)c1`, the INHIBITION was 66%.

`Cc1nc(C(=O)N2CCOCC2)cc(N2CCC(C(N)=O)CC2)n1`: the INHIBITION turned out to be 56.1%.

For the compound `CC(CN1CCOCC1)NC(=O)NCc1ccoc1` (stereo unspecified), the INHIBITION is recorded as -7.36%.

Regarding `CCCC(NC(=O)c1cc(C)ccc1O)c1nnn[nH]1` (stereo unspecified), the INHIBITION is 34.6%.

Consider `CCn1c(C)nnc1CN(C)C1CCN(CCCSC)C1` (stereo unspecified), for which the INHIBITION was determined as -69.3%.

Turning to `Cc1cnccc1CCNC(=O)Nc1cnc(N(C)C)nc1`, the INHIBITION amounted to 42.3%.

For the compound `CC(C)N1CCC(Nc2ccn(CCC#N)n2)C1=O` (stereo unspecified), the INHIBITION stood at 63.3%.

For the compound `O=C(c1ccco1)N1CCOCC2(C1)CN(c1cccnc1)C(=O)CO2` (stereo unspecified), the INHIBITION turned out to be 3.58%.

As for `N#Cc1ccc(CN(CCF)Cc2cccc(F)c2)cc1`, the INHIBITION was 37.9%.

On to `O=C([C@@H]1COC[C@H]2CN(c3ccncn3)C[C@H]21)N1CCCC1`, for which the INHIBITION is -10.3%.

Consider `Cc1ccc(C(=O)N2CCCn3nc(CCC(=O)O)cc3C2)cc1Cl`, for which the INHIBITION worked out at 52.5%.

With `O=C(NCC1CC1)c1nc(COc2ccc3c(c2)OCO3)no1`, the INHIBITION is recorded as -12.6%.

`CCC[C@H]1CN(S(=O)(=O)c2ccc(-c3c(C)noc3C)s2)C[C@@H]1N`: the INHIBITION was 72.6%.

Regarding `Cc1ccsc1C(=O)N1Cc2ccccc2C2(CCN(C)CC2)C1`, the INHIBITION worked out at 53.5%.

On to `Cc1ccc(NC(=O)NCC2(O)CCCC2)cc1C`, for which the INHIBITION is -108%.

In the case of `Cc1ccc(N2CCC3(CCC(=O)N3Cc3ccncc3)CC2)nn1`, the INHIBITION is 3.17%.

Take `O=C(CCc1ccccc1)NC1CCC2(CCC(=O)N2)CC1` (stereo unspecified): the INHIBITION is reported as 2.58%.

Turning to `Cc1cccc(OC2CCN(c3nccnc3C#N)CC2)n1`, the INHIBITION turned out to be 11.4%.

`O=C(CN1CCOc2ccccc2C1)N1Cc2cnn(CCO)c2C1`: the INHIBITION was 71.5%.

As to `CCN1CCN(c2ccc(C(=O)NCc3cc(C)no3)cc2F)CC1`, the INHIBITION is recorded as 11.7%.

With `Cn1ncc2c(N3CCCC(C)(O)C3)nc(-c3cccnc3)nc21` (stereo unspecified), the INHIBITION is given as 23.5%.

For the compound `CNC(=O)[C@H]1C[C@@H]2CN(Cc3csc(C)n3)C[C@@H]2N1S(C)(=O)=O`, the INHIBITION is listed as 28.5%.

For `CSc1[nH]nc(NC(=O)c2ccncc2)c1C#N`, the INHIBITION is 48.8%.

On to `CC(C)(C)NC(=O)C1CCCCN1Cc1nccn1CC(F)(F)F` (stereo unspecified), for which the INHIBITION is listed as 46.6%.

For the compound `Cn1cncc1-c1nnc([C@H]2CCN(C3CCOCC3)C2)o1`, the INHIBITION was 4.61%.

Regarding `Cn1cc(CN2CC[C@@H]3[C@H]2CCC(=O)N3c2ccccc2)cn1`, the INHIBITION is -46.8%.

Consider `CC(C)[C@H]1CN(Cc2c[nH]cn2)C[C@@H]1NC(=O)CC1CCC1`, for which the INHIBITION amounted to 57.3%.

For the compound `O=S(=O)(C1CC1)N1CCO[C@@H]2CC(COCc3cccnc3)C[C@H]21` (stereo partly specified), the INHIBITION was 34.5%.

With `COc1cccc(C(=O)N2CCc3c(nc(N)[nH]c3=O)C2)c1OC`, the INHIBITION came to -6.91%.

Consider `O=C(NC1CCCC1)c1ccc(C2CCCNC2)nc1` (stereo unspecified), for which the INHIBITION is on record as -17.7%.

Take `COc1cc(CN2CC[C@@]3(CCCO3)[C@@H](O)C2)ccc1F`: the INHIBITION was 44.9%.

For the compound `COc1c(C)cnc(CN2CCC(N(C)C(=O)C(C)OC)CC2)c1C` (stereo unspecified), the INHIBITION was found to be -29.8%.

`CCC(C)NC(=O)c1sccc1-n1cnnn1` (stereo unspecified): the INHIBITION is on record as -5.22%.

Take `O=C(CCN1CCCCC1c1cc2ccccc2[nH]1)N1CCOCC1` (stereo unspecified): the INHIBITION amounted to 55.8%.

Consider `CC(=O)N[C@@H]1CN(C(=O)c2cc3sccc3[nH]2)C[C@H]1c1ccc(C)o1`, for which the INHIBITION is -7.94%.

For `Cc1ccc(C(C(=O)NCc2cc(C)[nH]n2)N(C)C)cc1` (stereo unspecified), the INHIBITION is recorded as 31.4%.

With `Cn1cnc(S(=O)(=O)NCC(O)c2ccc3c(c2)CCO3)c1` (stereo unspecified), the INHIBITION stood at 25.3%.

As for `CN1CCC2(CC1)CN(C(=O)c1cccnc1)Cc1ccccc12`, the INHIBITION turned out to be 33.4%.

Take `Cc1occc1C(=O)NCC(=O)N(C)CCCOc1ccc(F)cc1`: the INHIBITION turned out to be 26.7%.

Regarding `COc1cccc(CCNC(=O)c2ccc(=O)n(C)c2)c1`, the INHIBITION stood at 24.2%.
